About 79,000 compounds went through this panel and 15% of them were active in at least one assay; those are over-represented in the sample as a whole. Active and inactive are the calls of the source. Rule as the data show it: active = growth inhibition above about 70%; inactive = the rest.

A short description of test [1]: NCI Yeast Anticancer Drug Screen. Data for the rad50 strain (AID 155).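 Also: 0% = growth of vehicle-only cultures of the same strain.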 The settings on record: S. cerevisiae rad50 strain growth inhibition, hits give high values. Put shortly:
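Growth of the mutant yeast was measured after compound exposure and referenced to vehicle-treated cultures.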

The nature of test [2]: NCI Yeast Anticancer Drug Screen. Data for the mec2-1 strain (AID 157). The settings on record: S. cerevisiae mec2-1 strain, hits give high values. The gist of the method: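 Readout is yeast growth inhibition, normalised to vehicle-treated controls, in the mec2-1 strain exposed to compound.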
Test [3] can be described thus: NCI Yeast Anticancer Drug Screen. Data for the sgs1 mgt1 strain (AID 161).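 Also: 0% = growth of cultures given vehicle only.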 The settings on record: S. cerevisiae sgs1 mgt1 strain, hits give high values. Put shortly: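 Percent growth inhibition was derived by comparing compound-exposed mutant yeast with vehicle-exposed cultures. The strain carries alterations in DNA damage repair.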
A short description of test [4]: NCI Yeast Anticancer Drug Screen. Data for the cln2 rad14 strain (AID 165).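 Also: 0% = growth equal to vehicle treated cultures.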 The settings on record: S. cerevisiae cln2 rad14 strain, hits give high values. The gist of the method:
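Relative to vehicle controls, growth inhibition of compound-treated cln2 rad14 yeast was recorded.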

Test [5] in a line: NCI Yeast Anticancer Drug Screen. Data for the bub3 strain (AID 167). The settings on record: S. cerevisiae bub3 mutant strain, hits give high values. Put shortly: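 Whole-cell yeast assay. The mutant strain was incubated with compounds, and growth inhibition was determined by comparison with vehicle-treated cells.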
Test [6] can be described thus: NCI Yeast Anticancer Drug Screen. Data for the mlh1 rad18 strain (AID 175). The settings on record: S. cerevisiae mlh1 rad18 strain growth inhibition, hits give high values. Put shortly: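 Test agents were incubated with a yeast strain of defined genotype (DNA damage repair defect). Inhibition of growth was derived by comparison with vehicle-exposed cultures.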
The mark [7] stands for this setting: at 5.0 µM (retest, dose inferred, filed as 0.5).
[8] abbreviates: at 50.0 µM (retest, dose inferred, filed as 5.0).

As for `C#CC(NCCC(C)CC(C)(C)C)C(C)C` (configuration not stated), the growth inhibition in test [1] (setting [7]) was -4% (inactive); in test [1] (setting [8]), -62% (inactive); in test [1] (at 50.0 µM), 83.3% (active); in test [2] (setting [7]), 2% (inactive); in test [2] (setting [8]) it was -31% (inactive); in test [2] (at 50.0 µM), 36.2% (inactive). In addition, the growth inhibition in test [3] (setting [7]) was -3% (inactive); in test [3] (setting [8]), -22% (inactive); in test [3] (at 50.0 µM), 87.7% (active); in test [4] (setting [7]) it was -2% (inactive); in test [4] (setting [8]) it was -14% (inactive); in test [4] (at 50.0 µM), 21.4% (inactive). Further, the growth inhibition in test [5] (setting [7]) is -14% (inactive); in test [5] (setting [8]), -68% (inactive); in test [5] (at 50.0 µM), 29.6% (inactive); in test [6] (setting [7]) it was -3% (inactive); in test [6] (setting [8]), -43% (inactive); in test [6] (at 50.0 µM), 65.2% (inactive).

For `Oc1ccc(CNCc2ccccc2)c2cccnc12`, the growth inhibition in test [1] (setting [7]) is 20% (inactive); in test [1] (setting [8]), 98% (active); in test [1] (at 50.0 µM), 98.4% (active); in test [2] (setting [7]) it was 4% (inactive); in test [2] (setting [8]) it was 97% (active); in test [2] (at 50.0 µM), 97% (active). In addition, the growth inhibition in test [3] (setting [7]) was 0% (inactive); in test [3] (setting [8]), 98% (active); in test [3] (at 50.0 µM), 96.2% (active); in test [4] (setting [7]), -26% (inactive); in test [4] (setting [8]), 96% (active); in test [4] (at 50.0 µM) it was 94.6% (active). Besides, the growth inhibition in test [5] (setting [7]) is -5% (inactive); in test [5] (setting [8]) it was 99% (active); in test [5] (at 50.0 µM), 98.1% (active); in test [6] (setting [7]), 4% (inactive); in test [6] (setting [8]) it was 99% (active); in test [6] (at 50.0 µM), 98.2% (active).

Turning to `OC1(C2c3ccccc3-c3ccccc32)c2ccccc2-c2ccccc21`, the growth inhibition is 66% (inactive) in test [1] (setting [7]); 90% (active) in test [1] (setting [8]); 94.4% (active) in test [1] (at 50.0 µM); 38% (inactive) in test [2] (setting [7]); 94% (active) in test [2] (setting [8]); 80.7% (active) in test [2] (at 50.0 µM). Also, the growth inhibition is 45% (inactive) in test [3] (setting [7]); 94% (active) in test [3] (setting [8]); 94.3% (active) in test [3] (at 50.0 µM); 11% (inactive) in test [4] (setting [7]); 90% (active) in test [4] (setting [8]); 52.1% (inactive) in test [4] (at 50.0 µM). In addition, the growth inhibition in test [5] (setting [7]) is 28% (inactive); in test [5] (setting [8]), 92% (active); in test [5] (at 50.0 µM), 81.1% (active); in test [6] (setting [7]), 84% (active); in test [6] (setting [8]), 93% (active); in test [6] (at 50.0 µM), 94.6% (active).

For the molecule `O=C(Nc1c(Cl)cccc1Cl)Oc1cccc2cccnc12`, the growth inhibition in test [1] (setting [7]) is 58% (inactive); in test [1] (setting [8]) it was 97% (active); in test [1] (at 50.0 µM) it was 88.5% (active); in test [2] (setting [7]), 35% (inactive); in test [2] (setting [8]) it was 98% (active); in test [2] (at 50.0 µM) it was 90.6% (active). For the same molecule, the growth inhibition in test [3] (setting [7]) was 60% (inactive); in test [3] (setting [8]), 99% (active); in test [3] (at 50.0 µM), 90.6% (active); in test [4] (setting [7]), 20% (inactive); in test [4] (setting [8]), 98% (active); in test [4] (at 50.0 µM) it was 88% (active). The growth inhibition was 42% (inactive) in test [5] (setting [7]); 96% (active) in test [5] (setting [8]); 89.4% (active) in test [5] (at 50.0 µM); 57% (inactive) in test [6] (setting [7]); 97% (active) in test [6] (setting [8]); 88.3% (active) in test [6] (at 50.0 µM).
